# Assay results published in PubChem BioAssay (EPA / NIEHS).
# Values joined by “and” are separate entries in the source; they are usually repeats but may differ in a detail not shown here. Identical values can stand only once. Records with an inconclusive call do not appear. Where a structure was tested more than once in an assay, its records may differ in their call. Active and inactive are the calls of the source. Rule for the calls, unless noted: active = hit-call score of the fitted dose curve at least 0.9, where 1 is the maximum; inactive = score below 0.9.
# Columns and labels:
# [1] = read-out: Interleukin-8 (IL8), CXCL8 (gene 3576); test: BSK_3C_IL8: BioMAP Diversity Plus: 3C Assay for Interleukin-8 (IL8) Biomarker Activity (AID 2283020); conditions: primary human endothelial cells (HUVEC); actives raise or lower the signal
# Method in brief: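 Human vascular endothelial cells (umbilical vein) in the 3C system; IL-8 level detected by ELISA at 24 h post-dose, with DMSO as baseline.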
# [2] = read-out: Monokine induced gamma interferon (MIG), CXCL9 (gene 4283); test: BSK_3C_MIG: BioMAP Diversity Plus: 3C Assay for Monokine induced gamma interferon (MIG) Biomarker Activity (AID 2283021); conditions: primary human endothelial cells (HUVEC); actives raise or lower the signal;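 for AC50: MIG protein level measured by immunoassay in the treated endothelial cultures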
# Method in brief: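 After 24 h of treatment, human umbilical vein endothelial cultures (3C system) had their MIG biomarker level determined by ELISA, with DMSO serving as negative control.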
# [3] = target: human Vitamin D Receptor (VDR), VDR (gene 7421) (UniProt P11473); test: ATG_VDR_TRANS: Attagene TRANS-FACTORIAL HepG2 Assay for human Vitamin D Receptor (VDR) (AID 2283022; active = hit-call score of the fitted dose curve at least 0.9, where 1 is the maximum)
# Sequence of human Vitamin D Receptor (VDR), VDR (gene 7421) (P11473 whole entry, looked up, the tested form may be a part): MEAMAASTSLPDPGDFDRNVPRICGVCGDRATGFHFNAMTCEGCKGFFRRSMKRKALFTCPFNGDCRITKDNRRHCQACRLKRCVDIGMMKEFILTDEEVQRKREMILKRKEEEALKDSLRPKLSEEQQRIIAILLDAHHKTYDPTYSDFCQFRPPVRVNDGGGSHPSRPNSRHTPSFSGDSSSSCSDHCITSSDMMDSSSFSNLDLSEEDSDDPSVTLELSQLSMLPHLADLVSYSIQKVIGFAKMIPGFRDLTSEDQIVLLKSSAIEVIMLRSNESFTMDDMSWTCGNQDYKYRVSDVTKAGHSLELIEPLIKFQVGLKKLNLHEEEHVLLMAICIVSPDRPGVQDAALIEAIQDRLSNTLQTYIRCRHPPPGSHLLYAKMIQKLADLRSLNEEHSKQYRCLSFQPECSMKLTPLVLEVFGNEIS
# Method in brief: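 Steps: transfect HepG2 with GAL4-UAS-driven reporter constructs; dose compounds 24 h; isolate RNA, reverse-transcribe, PCR-amplify with 6-FAM-labelled primer extension and HpaI digestion; quantify fragments by capillary electrophoresis relative to DMSO.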
# [4] = BSK_3C_SRB: Viability Assessment in the BioMAP Diversity Plus: 3C Assay (AID 2283023); conditions: primary human endothelial cells (HUVEC);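 note: cells read 24 h after compound dosing; fitted both ways against DMSO so a hit may be signal rise or drop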
# Method in brief: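 Absorbance at 560 nm of sulforhodamine B-stained (0.1%) total protein served as a cytotoxicity readout in human umbilical vein endothelial cells, 24 h after chemical treatment. Signal was fitted bidirectionally relative to DMSO.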
# [5] = read-out: Matrix Metallopeptidase 1 (MMP1), MMP1 (gene 4312); test: BSK_BE3C_MMP1: BioMAP Diversity Plus: BE3C Assay for Matrix Metallopeptidase 1 (MMP1) Biomarker Activity (AID 2283024); conditions: primary human bronchial epithelial cells; actives raise or lower the signal
# Method in brief: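 Dose cells, wait 24 h, run MMP1 ELISA; cells are human bronchial epithelial primaries. Both increases and decreases relative to DMSO counted.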
# [6] = BSK_3C_Vis: BioMAP Diversity Plus: 3C Assay for Morphology Visualization (AID 2283025); conditions: primary human endothelial cells (HUVEC);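 note: fitted both ways so gain or loss versus DMSO counts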;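 for AC50: light microscopy image of cell morphology used as background control; cells imaged 24 h after dosing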
# Method in brief: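 Endothelial cells from human umbilical vein were treated with test chemicals for 24 h and inspected by light microscopy for changes in cell conformation.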
# [7] = read-out: Pselectin, SELP (gene 6403); test: BSK_4H_Pselectin: BioMAP Diversity Plus: 4H Assay for Pselectin Biomarker Activity (AID 2283026); conditions: primary human endothelial cells (HUVEC); actives raise or lower the signal
# Method in brief: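 Human vascular endothelium from umbilical vein; P-selectin measured by ELISA at 24 h post-dose, with cytotoxicity checked by sulforhodamine B total-protein staining in parallel cultures (0.1% SRB after 10% TCA fixation, read at 560 nm).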
# [8] = BSK_4H_SRB: Viability Assessment in the BioMAP Diversity Plus: 4H Assay (AID 2283027); conditions: primary human endothelial cells (HUVEC);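 note: cells exposed to compound for 24 h before staining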;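 for AC50: curves fitted both ways versus DMSO so AC50 may be loss or gain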
# Method in brief: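 Human umbilical vein endothelial cells were dosed with chemical and, after 24 h, fixed with 10% TCA, stained with 0.1% sulforhodamine B, and read at 560 nm to give total protein as a cytotoxicity measure. Bidirectional fitting relative to DMSO control.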
# [9] = BSK_BE3C_SRB: Viability Assessment in the BioMAP Diversity Plus: BE3C Assay (AID 2283028); conditions: primary human bronchial epithelial cells;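 note: measured 24 h after chemical dosing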;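 for AC50: fitted both ways so AC50 may mark signal gain or loss versus DMSO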
# Method in brief: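 Cells (human bronchial epithelial, primary) are treated with chemicals, and after 24 h the parallel cultures are fixed in 10% TCA. These are then stained with 0.1% SRB and read at 560 nm. Gain or loss of signal is fitted relative to DMSO.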
# [10] = read-out: Thrombomodulin, THBD (gene 7056); test: BSK_3C_Thrombomodulin: BioMAP Diversity Plus: 3C Assay for Thrombomodulin Biomarker Activity (AID 2283029); conditions: primary human endothelial cells (HUVEC); actives raise or lower the signal
# Method in brief: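 Thrombomodulin ELISA, human primary HUVEC, 24 h post-dose; data fitted in both directions relative to DMSO.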
Structure (SMILES),outcome [1],outcome [2],outcome [3],outcome [4],outcome [5],outcome [6],outcome [7],outcome [8],outcome [9],outcome [10],AC50 [4],AC50 [5],AC50 [8],AC50 [1],AC50 [6],AC50 [2],AC50 [7],AC50 [9],AC50 [10]
CCCCOCCOCCOC(=O)CCCCC(=O)OCCOCCOCCCC,inactive,inactive,inactive,inactive,inactive,inactive,inactive,inactive,inactive,inactive,,,,,,,,,
N=C(N)C(F)(F)C(F)(F)C(F)(F)C(F)(F)C(F)(F)C(F)(F)C(F)(F)F,inactive,inactive,inactive,inactive,inactive,,inactive,inactive,inactive,inactive,54.9 µM (active),19.4 µM (active),48.5 µM (active),,,,,,
CCc1ccc(C(c2ccc(CC)cc2)C(Cl)Cl)cc1,,inactive,inactive,,,,inactive,,inactive,inactive,12.5 µM (active),7.64 µM (active),15 µM (active),11.6 µM (active),13 µM (active),,,,
CCCCC(CC)COP(=O)(O)OCC(CC)CCCC (stereo unspecified),inactive,inactive,inactive,inactive,inactive,,inactive,inactive,inactive,inactive,27.7 µM (active),,,,,,,,
C#C[C@]1(O)CC[C@H]2[C@@H]3CCc4cc(OC)ccc4[C@H]3CC[C@@]21C,,inactive,inactive,inactive,inactive,,inactive,inactive,inactive,inactive,,,,3.97 µM (active),37.5 µM (active),,,,
CCCCCCCCCCCCCCCC[N+](C)(C)Cc1ccccc1,,,inactive,inactive,,,,,,,,9.34 µM (active),5.09 µM (active),7.59 µM (active),2.96 µM (active),4.12 µM (active),4.62 µM (active),5.04 µM (active),5.17 µM (active)
FC(F)(F)C(F)(F)C(F)(F)C(F)(F)CCI,inactive,inactive,inactive,inactive,inactive,,inactive,inactive,inactive,inactive,,30 µM (active),,,,,,,
O=C(Cl)C(F)(F)C(F)(F)C(F)(F)C(F)(F)C(F)(F)C(F)(F)C(F)(F)C(F)(F)F,inactive,inactive,inactive,,,,inactive,inactive,,inactive,45 µM (active) and 50.8 µM (active) and 49.9 µM (active),50.8 µM (active) and 51.7 µM (active) and 52 µM (active),30 µM (active),41 µM (active),,,,58.5 µM (active) and 46.6 µM (active) and 47.3 µM (active),
Cc1ccc(S(=O)(=O)OCC(F)(F)C(F)(F)C(F)(F)C(F)(F)C(F)(F)C(F)F)cc1,inactive,inactive,inactive,,inactive,,inactive,inactive,inactive,inactive,45.5 µM (active) and 38.1 µM (active),18.2 µM (active),,,,,,,
Oc1ccc(Nc2ccccc2)cc1,,inactive,inactive,inactive,inactive,inactive,inactive,inactive,inactive,inactive,,,,0.0694 µM (active),,,,,
CO[Si](OC)(c1ccccc1)c1ccccc1,,inactive,inactive,,inactive,,inactive,inactive,inactive,inactive,36.9 µM (active),,,20 µM (active),37.4 µM (active),,,,
Nc1ccc([N+](=O)[O-])cc1O,inactive,inactive,inactive,inactive,inactive,inactive,inactive,inactive,inactive,inactive,,,,,,,,,
O=S(=O)(OCC(F)F)C(F)(F)F,inactive,inactive,inactive,inactive,inactive,,inactive,inactive,inactive,inactive,,,,,,,,,
FC(F)(Br)C(F)(F)C(F)(F)C(F)(F)C(F)(F)C(F)(F)Br,inactive,inactive,inactive,inactive,inactive,,inactive,inactive,inactive,inactive,,,,,,,,,
O[Si](c1ccccc1)(c1ccccc1)c1ccccc1,inactive,inactive,inactive,,inactive,,,,inactive,inactive,28.9 µM (active),,13.8 µM (active),,37.4 µM (active),,26.8 µM (active),,
OCCCC(F)(F)C(F)(F)C(F)(F)C(F)(F)C(F)(F)C(F)(F)C(F)(F)F,,,inactive,,,,inactive,,,inactive,32.6 µM (active) and 45.2 µM (active),49.7 µM (active) and 48.3 µM (active),49.4 µM (active) and 48.3 µM (active),44.9 µM (active) and 47.6 µM (active),,49.2 µM (active) and 43.7 µM (active),41.8 µM (active),49.1 µM (active) and 52.5 µM (active),
FC(F)(F)C(F)(F)C(F)(F)C(F)(F)C(F)(F)C(F)(F)CCS,inactive,inactive,inactive,inactive,inactive,,inactive,inactive,inactive,inactive,,,,,,,,,

Structure (SMILES),outcome [1],outcome [2],outcome [3],outcome [4],outcome [5],outcome [6],outcome [7],outcome [8],outcome [9],outcome [10],AC50 [4],AC50 [5],AC50 [8],AC50 [1],AC50 [6],AC50 [2],AC50 [7],AC50 [9],AC50 [10]
OCC(F)(F)C(F)(F)C(F)(F)C(F)(F)C(F)(F)C(F)(F)F,inactive,inactive,inactive,inactive,inactive,,inactive,inactive,inactive,inactive,58.5 µM (active),,,,,,43.6 µM (active),,
FC(F)(F)C(F)(F)CNCC(F)(F)C(F)(F)F,inactive,inactive,inactive,inactive,inactive,,inactive,inactive,inactive,inactive,,,,30 µM (active),,,,,
CC(=O)Nc1ccc(N=Nc2cc(C)ccc2O)cc1,inactive,inactive,inactive,inactive,,,,inactive,inactive,,,24.7 µM (active),,,39.6 µM (active),,15.2 µM (active),,7.5 µM (active)
C=CC(=O)OCC(F)(F)C(F)(F)C(F)(F)C(F)(F)COC(=O)C=C,,,inactive,,,,,,inactive,inactive,34.8 µM (active) and 24.8 µM (active),20.4 µM (active) and 20.5 µM (active),47.1 µM (active) and 44.8 µM (active),23.6 µM (active) and 44.4 µM (active),,23.5 µM (active) and 26.4 µM (active),20.6 µM (active) and 28.9 µM (active),,
FC(F)(F)C(F)(F)C(F)(F)C(F)(F)C(F)(F)C(F)(F)C(F)(F)C(F)(F)CCS,inactive,inactive,inactive,inactive,inactive,,inactive,inactive,inactive,inactive,,,,,,,,,
CCc1c(Br)c(Br)c(Br)c(Br)c1Br,inactive,inactive,inactive,inactive,inactive,inactive,inactive,inactive,inactive,inactive,,,,,,,,,
O=C(O)C(F)(F)C(F)(F)C(F)(F)C(F)(F)C(F)(F)C(F)(F)C(F)(F)C(F)(F)Cl,inactive,inactive,inactive,,,,inactive,,,,52.5 µM (active) and 45.1 µM (active),7.12 µM (active) and 55.3 µM (active),49.7 µM (active) and 52.2 µM (active),45.1 µM (active),,55.1 µM (active),,41.3 µM (active) and 29.4 µM (active),48.5 µM (active) and 45.4 µM (active)
CCCCNc1ccccc1,inactive,inactive,inactive,inactive,inactive,inactive,inactive,inactive,inactive,inactive,,,,,,,,,
CC(CCl)OP(=O)(OC(C)CCl)OC(C)CCl (stereo unspecified),inactive,inactive,inactive,inactive,inactive,inactive,inactive,inactive,inactive,inactive,,,,,,,,,
C=C(C)C(=O)OCC(F)(F)C(F)(F)C(F)(F)C(F)(F)C(F)(F)C(F)(F)C(F)(F)F,inactive,inactive,inactive,inactive,inactive,,inactive,inactive,inactive,inactive,,3.2 µM (active),,,,,,,
CCCCCCC(C)OC(=O)CCCCC(=O)OC(C)CCCCCC (stereo unspecified),inactive,inactive,inactive,inactive,inactive,inactive,inactive,inactive,inactive,inactive,,,,,,,,,
CC(C)(C)C(=O)CC(=O)C(F)(F)C(F)(F)C(F)(F)F,inactive,inactive,inactive,inactive,inactive,,inactive,inactive,inactive,,48.3 µM (active),,,,,,5.95 µM (active),,41.2 µM (active) and 47.3 µM (active)
O=C(O)C(F)(F)C(F)(F)F,inactive,inactive,inactive,inactive,inactive,,inactive,inactive,inactive,inactive,,,,,,,,,
OCC(F)(F)C(F)(F)C(F)(F)C(F)(F)C(F)(F)C(F)F,inactive,inactive,inactive,inactive,inactive,,inactive,inactive,inactive,inactive,,,,,,,,,
FC(F)(F)C(F)(F)C(F)(F)N(C(F)(F)C(F)(F)C(F)(F)F)C(F)(F)C(F)(F)C(F)(F)F,inactive,inactive,inactive,inactive,inactive,,inactive,inactive,inactive,inactive,,,,,,,,,
O=S(=O)(OCCOC(F)(F)F)C(F)(F)F,inactive,inactive,inactive,inactive,inactive,,inactive,inactive,inactive,inactive,,,,,,,,,
C=CC/C=C/C/C=C/C/C=C/C,inactive,inactive,,inactive,inactive,inactive,inactive,inactive,inactive,inactive,,,,,,,,,
